# PubChem BioAssay (Tox21)
# Unmarked numbers belong to inactive results. Results filed as inconclusive are left out. A call without a number means that no potency is given here. Active and inactive are the calls of the source. Unless noted, the call rests on the fitted dose curve; in most records, active means well fitted curve in the direction sought with a large enough effect in the repeat runs; inconclusive means weak or mixed curves; inactive means no such curve, though single readings can be large; an effect the other way counts as inactive or inconclusive.
# Legend:
# [1] = target: Thyrotropin-releasing hormone receptor (Homo sapiens) (UniProt P34981); assay: qHTS assay to identify small molecule agonists of the thyrotropin-releasing hormone receptor (TRHR) signaling pathway (AID 1346891; calls by dose curve;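 further: HEK293 cells expressing TRHR with calcium dye readout; series mostly up to about 58 µM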)
# Method in brief: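 Cells: TRHR-Hek293, seeded and incubated 18 h. Dye loading: 2 h at 37 °C. Compound added from DMSO stock by pin tool. Read-out: kinetic calcium fluorescence over 3 min.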
# [2] = Caspase-3/7 induction in HepG2 cells by small molecules, qHTS assay (AID 1346978); further: nearly all actives have a fitted effect of over 15% in size
# Method in brief: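 Wild-type HepG2 cells, 2,000/well, settled 5 hr at 37 C and 5% CO2, then compound-treated for 17 hr; caspase-3/7 activity read by luminescent Caspase-Glo 3/7 after 30 min at room temperature.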
# [3] = Caspase-3/7 induction in CHO-K1 cells by small molecules, qHTS cell viability counter screen (AID 1346979); further: nearly all actives have a fitted effect of over 35% in size; further: potency means the concentration at half of the fitted maximal effect
# Method in brief: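 Cytotoxicity counter screen run in parallel with the caspase-3/7 assay: CHO-K1 cells, 16hr compound treatment at 37C, then CellTiter-Fluor for 1hr before fluorescence reading.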
# [4] = Caspase-3/7 induction in CHO-K1 cells by small molecules, qHTS assay (AID 1346980); further: nearly all actives have a fitted effect of over 15% in size
# Method in brief: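 Wild-type CHO-K1 cells exposed to compounds for 17hr at 37 C, 5% CO2. Caspase-3/7 activity then measured by Caspase-Glo 3/7 luminescence after 30min at room temperature.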
# [5] = Caspase-3/7 induction in HepG2 cells by small molecules, qHTS cell viability counter screen (AID 1346981); further: nearly all actives have a fitted effect of over 30% in size; further: potency means the concentration at half of the fitted maximal effect
# Method in brief: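 Wild-type HepG2 cells, 2,000/well, settled 5 hr at 37 C, 5% CO2 before compound addition. Viability read by CellTiter-Fluor fluorescence, reagent added after 16 hr compound exposure, then 1 hr at 37C, in the same wells as the caspase read.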
# [6] = target: Nuclear receptor subfamily 1 group I member 2 (Homo sapiens) (UniProt O75469); assay: Human pregnane X receptor (PXR) small molecule agonists, qHTS assay (AID 1346982); further: nearly all actives have a fitted effect of over 35% in size; further: potency means the concentration at half of the fitted maximal effect
# Method in brief: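 PXR-Luc HepG2 reporter cells (CYP3A4-driven luciferase) in 5% charcoal-stripped FBS medium, plated 5 h before compound addition, then treated 24 h at 37C. Luciferase read by ONE-Glo luminescence after 30 min at room temperature.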
# [7] = target: Acetylcholinesterase (Homo sapiens) (UniProt P22303); assay: Acetylcholinesterase (AChE) small molecule antagonists: colormetric cell-based qHTS assay (AID 1347395; calls by dose curve; further: nearly all actives have a fitted effect of over 30% in size)
# Method in brief: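 Cells (SH-SY5Y, 2,000 per well) are seeded and left overnight at 37 C. Compound is added for 30 min, then DTNB and acetylthiocholine for a further 90 min at 37 C before absorbance-based thiocholine detection.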
# [8] = target: Acetylcholinesterase (Homo sapiens) (UniProt P22303); assay: Acetylcholinesterase (AChE) small molecule antagonists: enzyme-based qHTS assay (AID 1347397; calls by dose curve; further: nearly all actives have a fitted effect of over 55% in size); conditions: Potency: AChE enzyme activity inhibition
# Method in brief: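 Enzyme inhibition was scored from DTNB-detected thiocholine formed by recombinant human AChE acting on acetylthiocholine. The 30 min compound preincubation and 10 min substrate reaction were both run at room temperature, with DMSO as vehicle control.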
# [9] = target: Acetylcholinesterase (Homo sapiens) (UniProt P22303); assay: Acetylcholinesterase (AChE) small molecule antagonists: fluorescence cell-based qHTS assay (AID 1347398; calls by dose curve; further: nearly all actives have a fitted effect of over 50% in size); conditions: Potency: AChE activity
# Method in brief: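 Endogenous acetylcholinesterase of SH-SY5Y neuroblastoma cells is measured in situ. After overnight attachment and 30 min compound exposure, cells receive acetylthiocholine and Thiolite Green; fluorescence is read after 40 min at room temperature.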
# [10] = target: Cytochrome P450 2D6 (Homo sapiens) (UniProt P10635); assay: Cytochrome P450 Family 2 Subfamily D Member 6 (CYP2D6) small molecule antagonists: luciferase reporter qHTS assay (AID 1671196); further: nearly all actives have a fitted effect of over 50% in size; further: potency means the concentration at half of the fitted maximal effect
# Method in brief: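 Cell-free P450-Glo system: CYP2D6 with proluciferin substrate was pre-incubated with compound for 10 min, then reacted with NADPH regeneration for 1 h at room temperature. Luciferin product was detected after 20 min, and data were reported as relative luminescence units.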
# [11] = target: Cytochrome P450 2C9 (Homo sapiens) (UniProt P11712); assay: Cytochrome P450 Family 2 Subfamily C Member 9 (CYP2C9) small molecule antagonists: luciferase reporter qHTS assay (AID 1671198); further: nearly all actives have a fitted effect of over 50% in size; further: potency means the concentration at half of the fitted maximal effect
# Method in brief: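 P450-Glo proluciferin substrate with CYP2C9 enzyme; 10 min RT preincubation, then NADPH regeneration 1 h at 37C; luciferin detection reagent 20 min RT, luminescence in relative luminescence units.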
# [12] = target: Cytochrome P450 1A2 (Homo sapiens) (UniProt P05177); assay: Cytochrome P450 Family 1 Subfamily A Member 2 (CYP1A2) small molecule antagonists: luciferase reporter qHTS assay (AID 1671199); further: potency means the concentration at half of the fitted maximal effect; nearly all actives have a fitted effect of over 50% in size
# Method in brief: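 P450-Glo CYP1A2 enzyme–proluciferin substrate mix with compound 10 min at room temperature, then NADPH regeneration 1 h at room temperature. Luciferin detection reagent added, luminescence read after 20 min; furafylline positive control.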
# [13] = target: Voltage-gated inwardly rectifying potassium channel KCNH2 (Homo sapiens) (UniProt Q12809); assay: Human Ether-a-go-go-Related Gene (hERG) channel small molecule antagonists: fluorescence cell-based qHTS assay (AID 1671200); further: nearly all actives have a fitted effect of over 50% in size; further: potency means the concentration at half of the fitted maximal effect
# Method in brief: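 Fluorescence at 540 nm emission (480 nm excitation) was recorded kinetically for 2 min at 1-second intervals once the thallium-containing stimulus reached cells previously loaded with FluxOR II dye.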
# [14] = target: Cytochrome P450 3A4 (Homo sapiens) (UniProt P08684); assay: Cytochrome P450 Family 3 Subfamily A Member 4 (CYP3A4) small molecule antagonists: luciferase reporter qHTS assay (AID 1671201); further: nearly all actives have a fitted effect of over 50% in size; further: potency means the concentration at half of the fitted maximal effect
# Method in brief: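 qHTS, 1536-well. CYP3A4 + proluciferin substrate, cpd 10 min RT → NADPH regen 1 h RT → detection reagent 20 min → luminescence (RLU). Ketoconazole positive control.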
# [15] = target: Nuclear receptor subfamily 1 group I member 2 (Rattus norvegicus) (UniProt Q9R1A7); assay: Rat pregnane X receptor (rPXR) activation by small molecules, qHTS assay (AID 1346983); conditions: rPXR luciferase reporter cells, One-Glo luminescence, 24 h; max activation: hits give high values; further: nearly all actives have a fitted effect of over 20% in size; further: potency means the concentration at half of the fitted maximal effect
# Method in brief: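 Cell-based rPXR activation assay: rPXR cells, 2,000 per well, rested 5hr at 37 C, then exposed to compounds in DMSO for 24 hr at 37 C. Luciferase activity read by One-Glo luminescence after 30 min at room temperature.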
# [16] = target: Nuclear receptor subfamily 1 group I member 2 (Homo sapiens) (UniProt O75469); assay: CYP3A4 induction through human pregnane X receptor (PXR) by small molecules, qHTS assay (AID 1346984); further: nearly all actives have a fitted effect of over 40% in size; further: potency means the concentration at half of the fitted maximal effect
# Method in brief: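 DPX-2 HepG2 cells carrying a PXR response element and CYP3A4-promoter luciferase construct, treated with compounds 24 hr at 37C. Then P450-Glo CYP3A4 Luciferin-IPA substrate (3uM final) for 3 hr at 37C, One-Glo added, luminescence read.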
# [17] = target: Nuclear receptor subfamily 1 group I member 2 (Homo sapiens) (UniProt O75469); assay: Human pregnane X receptor (PXR) activation by small molecules, qHTS assay (AID 1346985); further: nearly all actives have a fitted effect of over 40% in size; further: potency means the concentration at half of the fitted maximal effect
# Method in brief: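 DPX-2 cells (HepG2 co-transfected with a PXR response element and a CYP3A4-promoter luciferase construct) were seeded at 2,000 per well, rested 5 hr at 37C, then exposed to DMSO-dissolved compounds for 24 hr. Activation was read as luciferase luminescence.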
# [18] = target: Cytochrome P450 2C19 (Homo sapiens) (UniProt P33261); assay: Cytochrome P450 Family 2 Subfamily C Member 19 (CYP2C19) small molecule antagonists: luciferase reporter qHTS assay (AID 1671197); further: nearly all actives have a fitted effect of over 65% in size; further: potency means the concentration at half of the fitted maximal effect
# Method in brief: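 Compounds were tested on CYP2C19 activity via proluciferin conversion to luciferin. The 37C, 1 h reaction followed NADPH addition; detection reagent stopped it.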
# [19] = target: Acetylcholinesterase (Homo sapiens) (UniProt P22303); assay: Acetylcholinesterase (AChE) small molecule antagonists: enzyme-based qHTS assay with human liver microsomes (AID 1347399; calls by dose curve; further: nearly all actives have a fitted effect of over 60% in size); conditions: Potency: qHTS inhibition
# Method in brief: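 Recombinant human AChE (50 mU/mL in the enzyme mix) and human liver microsomes (0.25 mg/mL final) were preincubated with compound and NADPH (0.25 mg/mL final) for 30 min at 37 C. Acetylthiocholine/DTNB was then added; thiocholine was read colorimetrically after 10 min at room temperature.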
# [20] = Human pregnane X receptor (PXR) small molecule agonists, qHTS cell viability counter screen (AID 1346977); further: nearly all actives have a fitted effect of over 50% in size; further: potency means the concentration at half of the fitted maximal effect
# Method in brief: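 Cytotoxicity counter screen run in the same wells as the PXR luciferase assay, using PXR-Luc HepG2 cells in charcoal-stripped serum medium. Viability: CellTiter-Fluor fluorescence after 24hr compound treatment.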
# Thyrotropin-releasing hormone receptor (Homo sapiens), sequence (P34981 whole entry, looked up): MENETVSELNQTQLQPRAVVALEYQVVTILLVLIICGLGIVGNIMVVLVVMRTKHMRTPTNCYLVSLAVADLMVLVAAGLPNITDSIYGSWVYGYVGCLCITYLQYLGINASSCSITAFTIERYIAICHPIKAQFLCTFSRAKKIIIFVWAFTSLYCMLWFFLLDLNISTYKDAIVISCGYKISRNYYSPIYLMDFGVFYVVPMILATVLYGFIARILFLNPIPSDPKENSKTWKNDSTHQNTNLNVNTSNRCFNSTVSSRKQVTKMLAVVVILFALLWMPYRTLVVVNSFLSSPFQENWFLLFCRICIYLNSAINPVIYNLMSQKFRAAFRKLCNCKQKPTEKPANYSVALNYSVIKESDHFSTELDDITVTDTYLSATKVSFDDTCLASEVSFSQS
# Cytochrome P450 2C9 (Homo sapiens), sequence (P11712 whole entry, looked up): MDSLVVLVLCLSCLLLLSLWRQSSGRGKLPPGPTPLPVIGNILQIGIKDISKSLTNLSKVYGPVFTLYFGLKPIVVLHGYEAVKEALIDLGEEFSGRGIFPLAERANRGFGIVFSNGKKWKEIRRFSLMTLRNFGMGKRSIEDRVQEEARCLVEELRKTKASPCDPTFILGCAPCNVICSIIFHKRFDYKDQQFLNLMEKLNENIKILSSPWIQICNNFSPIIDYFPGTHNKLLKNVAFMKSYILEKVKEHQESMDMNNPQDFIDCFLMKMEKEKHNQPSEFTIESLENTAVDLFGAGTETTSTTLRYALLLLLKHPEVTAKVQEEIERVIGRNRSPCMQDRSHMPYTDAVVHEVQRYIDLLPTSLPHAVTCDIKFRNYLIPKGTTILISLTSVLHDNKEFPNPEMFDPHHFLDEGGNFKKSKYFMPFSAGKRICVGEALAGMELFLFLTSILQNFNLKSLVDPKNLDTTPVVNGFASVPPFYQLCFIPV
# Cytochrome P450 2D6 (Homo sapiens), sequence (P10635 whole entry, looked up): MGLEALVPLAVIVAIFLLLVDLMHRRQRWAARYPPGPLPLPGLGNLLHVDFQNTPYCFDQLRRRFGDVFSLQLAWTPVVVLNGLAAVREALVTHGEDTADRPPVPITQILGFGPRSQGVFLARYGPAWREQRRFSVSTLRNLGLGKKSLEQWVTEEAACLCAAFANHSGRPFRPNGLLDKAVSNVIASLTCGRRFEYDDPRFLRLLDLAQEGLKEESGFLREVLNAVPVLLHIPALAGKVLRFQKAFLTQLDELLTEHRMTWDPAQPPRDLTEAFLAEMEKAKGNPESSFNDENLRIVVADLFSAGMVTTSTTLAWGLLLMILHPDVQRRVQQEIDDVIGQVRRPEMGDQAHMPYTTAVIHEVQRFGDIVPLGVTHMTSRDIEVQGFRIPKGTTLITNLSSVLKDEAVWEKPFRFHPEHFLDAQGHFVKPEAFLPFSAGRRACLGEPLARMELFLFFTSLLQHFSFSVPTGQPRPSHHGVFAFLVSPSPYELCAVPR
# Nuclear receptor subfamily 1 group I member 2 (Homo sapiens), sequence (O75469 whole entry, looked up): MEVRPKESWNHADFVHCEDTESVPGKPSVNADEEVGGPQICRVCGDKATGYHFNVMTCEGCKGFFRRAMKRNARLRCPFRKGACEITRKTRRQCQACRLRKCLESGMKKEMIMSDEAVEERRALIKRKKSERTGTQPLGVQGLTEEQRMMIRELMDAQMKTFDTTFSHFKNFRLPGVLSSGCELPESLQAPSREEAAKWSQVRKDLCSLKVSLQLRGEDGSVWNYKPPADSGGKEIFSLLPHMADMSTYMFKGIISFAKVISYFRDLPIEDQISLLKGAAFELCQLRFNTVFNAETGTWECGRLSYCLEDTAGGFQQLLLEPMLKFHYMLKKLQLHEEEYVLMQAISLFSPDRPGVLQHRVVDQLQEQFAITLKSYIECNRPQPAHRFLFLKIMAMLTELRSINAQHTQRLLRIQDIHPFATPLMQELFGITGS
# Cytochrome P450 2C19 (Homo sapiens), sequence (P33261 whole entry, looked up): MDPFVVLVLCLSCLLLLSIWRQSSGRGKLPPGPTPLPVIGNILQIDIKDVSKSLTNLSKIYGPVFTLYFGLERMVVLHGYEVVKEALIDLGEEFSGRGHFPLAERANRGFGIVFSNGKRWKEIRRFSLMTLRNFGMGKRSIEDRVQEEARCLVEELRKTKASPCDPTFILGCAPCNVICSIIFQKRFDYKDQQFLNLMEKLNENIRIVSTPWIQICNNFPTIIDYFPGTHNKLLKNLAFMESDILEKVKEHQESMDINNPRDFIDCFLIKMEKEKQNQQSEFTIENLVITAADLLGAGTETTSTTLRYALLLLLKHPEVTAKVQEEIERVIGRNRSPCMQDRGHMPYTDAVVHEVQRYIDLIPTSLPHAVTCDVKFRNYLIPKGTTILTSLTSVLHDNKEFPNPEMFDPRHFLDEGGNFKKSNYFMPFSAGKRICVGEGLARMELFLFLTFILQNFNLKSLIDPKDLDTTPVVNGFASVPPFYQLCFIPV
# Cytochrome P450 3A4 (Homo sapiens), sequence (P08684 whole entry, looked up): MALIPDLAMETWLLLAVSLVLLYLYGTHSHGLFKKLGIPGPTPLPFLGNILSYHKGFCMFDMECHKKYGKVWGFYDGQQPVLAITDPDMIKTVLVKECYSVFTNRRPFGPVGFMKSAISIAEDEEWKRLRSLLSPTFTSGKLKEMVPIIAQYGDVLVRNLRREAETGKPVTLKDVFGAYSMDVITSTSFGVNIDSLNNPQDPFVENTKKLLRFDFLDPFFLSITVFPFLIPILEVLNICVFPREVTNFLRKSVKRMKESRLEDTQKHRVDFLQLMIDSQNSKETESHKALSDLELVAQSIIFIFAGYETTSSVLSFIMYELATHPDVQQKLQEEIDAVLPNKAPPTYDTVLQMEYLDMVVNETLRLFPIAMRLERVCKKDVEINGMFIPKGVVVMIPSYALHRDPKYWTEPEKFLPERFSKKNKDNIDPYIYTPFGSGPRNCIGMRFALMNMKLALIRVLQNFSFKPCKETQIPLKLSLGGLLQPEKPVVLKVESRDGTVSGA
# Acetylcholinesterase (Homo sapiens), sequence (P22303 whole entry, looked up): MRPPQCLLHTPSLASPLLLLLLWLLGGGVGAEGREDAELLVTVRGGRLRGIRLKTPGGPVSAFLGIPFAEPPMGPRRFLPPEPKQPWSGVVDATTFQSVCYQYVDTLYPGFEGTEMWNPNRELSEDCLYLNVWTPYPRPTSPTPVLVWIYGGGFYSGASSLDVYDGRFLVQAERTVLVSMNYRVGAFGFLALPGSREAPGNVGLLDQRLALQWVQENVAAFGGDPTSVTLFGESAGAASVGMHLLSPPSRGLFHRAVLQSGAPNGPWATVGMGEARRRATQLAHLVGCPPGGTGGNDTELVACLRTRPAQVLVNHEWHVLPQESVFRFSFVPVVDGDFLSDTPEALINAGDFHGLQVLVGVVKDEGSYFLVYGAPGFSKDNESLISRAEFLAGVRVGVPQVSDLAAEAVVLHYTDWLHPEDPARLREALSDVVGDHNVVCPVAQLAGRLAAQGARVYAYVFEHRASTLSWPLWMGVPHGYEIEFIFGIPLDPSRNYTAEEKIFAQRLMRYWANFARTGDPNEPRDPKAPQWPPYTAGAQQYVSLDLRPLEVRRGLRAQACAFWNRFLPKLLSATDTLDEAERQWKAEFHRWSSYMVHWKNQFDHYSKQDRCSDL
# Cytochrome P450 1A2 (Homo sapiens), sequence (P05177 whole entry, looked up): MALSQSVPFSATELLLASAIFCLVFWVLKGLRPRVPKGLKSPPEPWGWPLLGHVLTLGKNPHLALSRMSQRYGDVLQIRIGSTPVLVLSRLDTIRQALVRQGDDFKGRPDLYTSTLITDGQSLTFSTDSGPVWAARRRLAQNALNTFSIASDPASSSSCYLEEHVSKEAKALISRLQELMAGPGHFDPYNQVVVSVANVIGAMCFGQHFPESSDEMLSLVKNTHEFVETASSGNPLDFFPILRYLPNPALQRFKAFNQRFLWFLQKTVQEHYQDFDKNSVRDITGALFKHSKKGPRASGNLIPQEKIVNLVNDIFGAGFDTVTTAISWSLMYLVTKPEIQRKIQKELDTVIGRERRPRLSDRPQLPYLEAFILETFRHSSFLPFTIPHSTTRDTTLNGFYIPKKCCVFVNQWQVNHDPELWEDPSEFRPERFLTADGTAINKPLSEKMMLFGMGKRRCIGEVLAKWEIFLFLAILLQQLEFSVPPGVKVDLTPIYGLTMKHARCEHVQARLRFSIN
# Nuclear receptor subfamily 1 group I member 2 (Rattus norvegicus), sequence (Q9R1A7 whole entry, looked up): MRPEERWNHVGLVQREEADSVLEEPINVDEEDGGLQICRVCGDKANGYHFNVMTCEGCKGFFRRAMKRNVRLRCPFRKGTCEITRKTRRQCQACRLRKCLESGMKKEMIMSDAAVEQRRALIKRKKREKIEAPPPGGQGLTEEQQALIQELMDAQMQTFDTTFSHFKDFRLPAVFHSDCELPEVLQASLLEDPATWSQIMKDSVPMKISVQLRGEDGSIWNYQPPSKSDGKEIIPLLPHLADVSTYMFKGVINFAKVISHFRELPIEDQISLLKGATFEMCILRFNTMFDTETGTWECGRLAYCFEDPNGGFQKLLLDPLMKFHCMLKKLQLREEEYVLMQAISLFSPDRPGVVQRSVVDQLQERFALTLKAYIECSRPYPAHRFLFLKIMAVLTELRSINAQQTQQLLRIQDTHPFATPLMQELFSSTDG
smiles,measurement,setting,value
CC1CC(CC2CCC(N)C(C)C2)CCC1N (configuration not stated),Potency,[1],inactive
same,Potency,[2],inactive
same,Potency,[3],inactive
same,Potency,[4],inactive
same,Potency,[5],inactive
same,Potency,[6],inactive
same,Potency,[7],inactive
same,Potency,[8],inactive
same,Potency,[9],inactive
same,Potency,[10],12.8 µM (active)
same,Potency,[11],inactive
same,Potency,[12],32.2 µM (active)
same,Potency,[13],inactive
same,Potency,[14],2.87 µM (active)
Clc1ccc(C(OCCN2CCCCC2)c2ccccc2)cc1 (configuration not stated),Potency,[1],inactive
same,Potency,[2],inactive
same,Potency,[3],inactive
same,Potency,[4],inactive
same,Potency,[5],inactive
same,Potency,[6],inactive
same,max activation,[15],-3.11%
same,Potency,[16],12.6 µM (active)
same,Potency,[17],inactive
same,Potency,[7],inactive
same,Potency,[8],inactive
same,Potency,[9],inactive
same,Potency,[10],0.174 µM (active)
same,Potency,[18],24.5 µM (active)
same,Potency,[13],0.601 µM (active)
CN1[C@@H]2CC[C@H]1CC(OC(=O)c1cc(Cl)cc(Cl)c1)C2 (some centres not stated),Potency,[1],inactive
same,Potency,[2],inactive
same,Potency,[3],inactive
same,Potency,[4],inactive
same,Potency,[5],inactive
same,Potency,[6],inactive
same,Potency,[8],inactive
same,Potency,[9],inactive
same,Potency,[19],inactive
same,Potency,[18],inactive
same,Potency,[11],inactive
same,Potency,[13],7.56 µM (active)
same,Potency,[14],inactive
Clc1cc(Cl)c(Cl)c(Cl)c1,Potency,[20],inactive
same,Potency,[2],inactive
same,Potency,[3],inactive
same,Potency,[4],inactive
same,Potency,[5],inactive
same,Potency,[6],inactive
same,Potency,[7],inactive
same,Potency,[8],inactive
same,Potency,[9],inactive
same,Potency,[19],inactive
same,Potency,[10],inactive
same,Potency,[18],inactive
same,Potency,[11],inactive
same,Potency,[13],inactive
same,Potency,[14],inactive
C/C(=C\c1ccccc1)[N+](=O)[O-],Potency,[1],inactive
same,Potency,[20],43.3 µM (active)
same,Potency,[3],10.9 µM (active)
same,Potency,[4],inactive
same,Potency,[5],68.6 µM (active)
same,Potency,[6],24.3 µM (active)
same,Potency,[8],inactive
same,Potency,[9],inactive
same,Potency,[19],inactive
same,Potency,[12],35.6 µM (active)
same,Potency,[13],inactive
same,Potency,[14],44.8 µM (active)
CCOP(=O)(OCC)O/C(=C/Cl)c1ccc(Cl)cc1Cl,Potency,[1],inactive
same,Potency,[2],inactive
same,Potency,[4],inactive
same,Potency,[6],4.86 µM (active)
same,Potency,[15],14.1 µM (active)
same,Potency,[16],inactive
same,Potency,[17],3.98 µM (active)
same,Potency,[10],39.9 µM (active)
same,Potency,[18],1.12 µM (active)
same,Potency,[11],28.3 µM (active)
same,Potency,[12],6.33 µM (active)
same,Potency,[13],inactive
same,Potency,[14],inactive
